Sampled rows, rich in hits. Any-hit rate of the full collection: about 21%.
Sm TGR inh: qHTS Assay for the Inhibitors of Schistosoma Mansoni Peroxiredoxins. purified TGR, DTNB reduction, TNB absorbance 405 nm. AID 485364, 2010. 360,000 compounds, 3% hits. Potency, µM (series often up to 114 µM), without a hit: at the top dose activity change, negative = inhibition, most hits filed as inhibitors; further: potency means the concentration at half of the fitted maximal effect; on the % scale 0 is the no-effect control and ±100 the full control effect; nearly all actives have a fitted effect of over 60% in size
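TGR 20 nM + NADPH 100 uM (dispensed conc.), cpd preinc 15 min RT; start with NADPH (500 uM addition) then DTNB (15 mM addition). Kinetic TNB absorbance, 405 nm filter. Four-parameter Hill fit across titration.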
Pf growth 48h: Primary qHTS for delayed death inhibitors of the malarial parasite plastid, 48 hour incubation; P. falciparum luciferase growth in erythrocytes, 48 h; Potency, µM (top dose mostly 28.7 µM), for the others: at the top dose activity change, negative = inhibition, most hits filed as inhibitors; 310,000 compounds, 5.9% hits; AID 504832, 2011; further: potency means the concentration at half of the fitted maximal effect; on the % scale 0 is the no-effect control and ±100 the full control effect
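Erythrocytes infected with P. falciparum carrying an integrated firefly luciferase reporter (2% hematocrit, 0.1% parasitemia final) were exposed to compounds in RPMI 1640 with 0.5% Albumax at 37 C, 5% CO2. Growth inhibition was scored as reduced luminescence.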
NS1 function inh: qHTS Assay for Inhibitors of Influenza NS1 Protein Function; Potency, µM (titrated, usually from 46.1 µM), for the others: top-dose activity, positive = more growth; 270,000 compounds, 0.4% hits; calls by dose curve; further: potency means the concentration at half of the fitted maximal effect; actives are rising curves; nearly all actives have a fitted effect of over 50% in size
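Read-out: OD600 growth recovery of NS1-expressing budding yeast. Cells grown overnight at 30C in -URA glucose medium, washed, resuspended and diluted 1:100 in 2% galactose assay medium, pH 6.0. Same strain lacking NS1 served as positive control.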
CHX counter: Cycloheximide Counterscreen for Small Molecule Inhibitors of Shiga Toxin; cell reporter, cycloheximide protein synthesis inhibition counterscreen; max response, %; 300,000 compounds, 12% hits; in the data active means max response mostly above about 13%, no sharp cut-off; inactive means mostly below about 14%; further: read at 38.3 µM for the half of the compounds with a filed dose; 0% is about no effect
Pf growth 96h: Primary qHTS for delayed death inhibitors of the malarial parasite plastid, 96 hour incubation; P. falciparum luciferase reporter growth, 96 h; Potency, µM (titrated, usually from 28.7 µM), for inactives: top-dose activity change, negative = inhibition, most hits filed as inhibitors; 320,000 compounds, 6.9% hits; further: potency means the concentration at half of the fitted maximal effect; on the % scale 0 is the no-effect control and ±100 the full control effect
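96 h incubation, 37 C, 5% CO2, of luciferase-reporter P. falciparum-infected RBCs (2% hematocrit, 0.05% parasitemia final) with test compounds; endpoint luminescence.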
Shiga inhibitor: A qHTS for Small Molecule Inhibitors of Shiga Toxin | Vero cells, Shiga toxin protein synthesis inhibition reporter | inhibition, % at 38.7 µM | 290,000 compounds, 9.2% hits; in the data active means inhibition mostly above about 28%, no sharp cut-off; inactive means mostly below about 43%; further: 0% is about no effect
* = called active by the depositor; i = inactive; ? = inconclusive; · = no result shown; + = active, no number; [ ] = dose if it differs, or a comment. Unless noted, the call rests on the fitted dose curve; in most records, active means well fitted curve in the direction sought with a large enough effect; inconclusive means small, poorly fitted or top-dose-only effect, or another doubt; inactive means no such curve, though single readings can be large; an effect the other way counts as inactive or inconclusive.

SMILES	Sm TGR inh	Pf growth 48h	NS1 function inh	CHX counter	Pf growth 96h	Shiga inhibitor
C/C(=N\NC(=O)c1ccc(F)cc1)c1cccc(NC(=O)c2cccc(F)c2)c1	-11.0%	?	-19.4%	15.6*	-17.4%	35.1*
N#C[C@H](C(=O)O)C(c1c(Cl)cccc1Cl)[C@H](C#N)C(=O)O	·	·	5.9%	·	·	·
CCOc1ccc2nc(NC(=O)CCn3cccc3)sc2c1	-20.1%	·	6.8%	29.5*	?	85.6*
COc1cc(/C=C(\C#N)C(=O)Nc2ccccn2)ccc1O	14.1µM*	13.4%	0.3%	19.1*	7.5%	51.6*
COCC(C)NC(=O)C1CC(c2cccc(Br)c2)=NO1 (centres undefined)	-0.5%	7.7%	-7.4%	-4.5	34.7%	-2.4
O=[N+]([O-])c1c(NCCCO)cc(N2CCN(Cc3ccc4c(c3)OCO4)CC2)c2nonc12	-6.9%	?	7.3%	-1.8	32.7%	-7.8
N#C/C(=C(/O)CN1CCOCC1)c1nc2ccccc2s1	4.0%	12.0%	1.9%	10.0	-3.1%	55.2
O=C(CSc1nnc(-c2ccccc2Cl)o1)N1CCCCC1	0.1%	19.8%	-17.2%	37.4*	1.3%	83.2*
COc1ccc(-c2nc3ccc(C)cc3c(=O)o2)cc1OC	6.3%	7.6%	3.6%	1.0	?	·
CCOC(=O)c1sc(NC(=O)c2nc3ncccn3n2)c(C(=O)OC(C)C)c1C	8.6%	·	·	·	·	·
C#CCOC(=O)/C(=C/C=C/c1ccccc1)NC(=O)c1ccccc1	2.2%	9.5%	-7.5%	32.6	24.6%	13.7
CCOc1ccc(CCNC(=O)Cn2nnc(-c3ccccc3Cl)n2)cc1OCC	10.4%	·	·	·	·	·
Cc1ccccc1C(=O)Nc1nc(-c2cccnc2)cs1	4.5%	-3.6%	5.0%	19.5*	-26.7%	28.1
NC(=O)Nc1ccc(Cl)cc1	11.8%	89.6%	-4.1%	-1.6	35.5%	17.3
COC(=O)c1cc(Cl)c(NC(=O)c2cc(OC)c(OC)c(OC)c2)cc1OC	0.5%	17.5%	14.7%	-2.9	11.3%	-5.2
COc1ccccc1C(=O)N=Nc1c(O)[nH]c2ccc([N+](=O)[O-])cc12	-8.4%	10.4µM*	·	12.7	?	30.1
CCOc1ccccc1NC(=O)/C(C#N)=C/c1cccnc1	-0.4%	-22.6%	-4.1%	-1.7	13.1µM*	12.5
COc1cc2nc(SCC(N)=O)n(CCC3=CCCCC3)c(=O)c2cc1OC	6.9%	-12.1%	-2.1%	-5.8	13.1µM*	-3.6
CC(C)N(C(=O)Cn1cc(S(=O)(=O)CC(=O)Nc2ccccc2)c2ccccc21)C(C)C	-3.8%	?	5.9%	8.1	8.28µM*	-11.0
COc1ccc(OC)c(NC(=O)Nc2ccc3c(c2)OCO3)c1	-5.8%	-11.3%	10.0%	14.6*	36.9%	55.9*
O=C(O)c1cccnc1SC1CC(=O)N(c2ccccc2)C1=O (centres undefined)	50.1µM*	?	1.8%	-2.8	1.3%	-3.2
Cc1ccc2cc(CN(CCN3CCOCC3)C(=O)NCc3ccccc3)c(=O)[nH]c2c1C	0.0%	?	1.8%	-6.0	?	-9.0
O=C(COc1ccc(Cl)cc1Cl)N/N=C/c1ccc[nH]1	-26.3%	3.1%	-8.8%	44.5*	9.7%	34.5*
COc1ccc(C2=NS(=O)(=O)N(C)C(C(=O)Nc3ccc4c(c3)OCO4)=C2)cc1OC	-3.4%	-16.3%	9.5%	20.1*	123.2%	11.3
CSc1ccccc1NC(=O)c1csc(C)c1	-3.9%	36.1%	-1.4%	30.7*	10.4µM*	35.9*
SMILES	Sm TGR inh	Pf growth 48h	NS1 function inh	CHX counter	Pf growth 96h	Shiga inhibitor
CC(C)N(C)C1CCN(C(=O)Nc2ccc(Cl)cc2)CC1	-0.3%	-0.2%	-13.9%	1.5	57.5%	-9.5
O=C(c1cccnc1)N1CCCc2ccccc21	2.5%	-3.6%	3.8%	-6.9	5.7%	-6.3
O=c1c(Cl)c(N2CCCCC2)cnn1-c1nc2ccccc2[nH]1	-0.3%	0.0%	-11.5%	19.8*	241.4%	16.9
O=C(Nc1ccc2c(c1)nc1n2CCSC1)c1ccccc1	-8.1%	5.2%	-11.3%	40.3*	-1.5%[5.75 µM]	43.4*
COc1ccccc1C1C(C(N)=O)=C(C)Nc2nc(-c3ccccc3Cl)nn21 (centres undefined)	1.8%	·	5.5%	-6.0	?	-18.6
O=[N+]([O-])c1cccc(S(=O)(=O)Nc2nc3ccccc3nc2Nc2cccc(S(=O)(=O)N3CCCCC3)c2)c1	-11.2%	14.7µM*	15.3%	0.6	5.22µM*	24.4
COc1ccc(NC(=O)/C(C#N)=C/c2ccc[nH]2)c(OC)c1	-27.0%	21.7%	-2.8%	10.6	9.6%	-19.7
CC(C)C(C(=O)O)N1C(=O)/C(=C/c2cccn2C)SC1=S (centres undefined)	-26.3%	8.9%	15.3%	-0.9	22.9%	-10.2
CCNC(=S)SCCOc1ccc(C)cc1	-14.0%	-1.1%	-29.2%	6.0	-10.4%	-3.2
Cc1cc(C(=O)Cn2nc(C(=O)O)c3ccccc3c2=O)c(C)n1CCc1ccc(Cl)cc1	-1.8%	?	4.4%	6.5	-10.8%	19.8
O=C(COc1cccc(C(F)(F)F)c1)Nc1ccc(S(=O)(=O)N2CCCCC2)cc1	-1.6%	?	·	·	9.28µM*	·
CCCC(=O)N/C(N)=N/c1nc(C)c2ccccc2n1	-4.3%	?	-5.0%	16.5*	1.85µM*	18.3
Cc1cccc(C(=O)OCc2cnc(Cl)s2)c1	1.8%	0.8%	-3.5%	11.0*	-0.4%	12.0
O=C(NCCCN1CCOCC1)c1cccc(S(=O)(=O)Nc2ccccc2Cl)c1	-1.5%	-2.2%	6.2%	-1.4	2.6%	-22.6
Nc1ncnc2c1ncn2[C@@H]1O[C@H](C(=O)N2CCN(CC(=O)Nc3cccc4c3CNC4=O)CC2)[C@@H](O)[C@H]1O	·	·	·	-7.4	·	-2.9
O=C(c1ccccc1)N1CCN(C(=O)C2CC2)CC1	-9.8%	8.7%	11.2%	-5.2	19.4%	-7.8
CCOC(=O)c1sc(NC(=O)C(C)Oc2ccc(OC)cc2)c(C(=O)OCC)c1C (centres undefined)	4.7%	·	·	·	·	·
Cc1ccc(CNC(=O)CSc2nc3c(sc4ccccc43)c(=O)n2CCCOC(C)C)cc1	-5.4%	·	·	·	·	·
O=C(Nc1ccc(F)c(Cl)c1)Nc1ccc(Cl)cn1	·	2.6%	-0.3%	-1.0	28.2%	14.4
CCN(CC)CCC[C@H](C)Nc1c2ccc(Cl)cc2nc2ccc(OC)cc12	·	0.0379µM*	·	·	0.0953µM*	·
C=CCN1C(=O)NC(=O)/C(=C/c2cc3c4c(c2)CCCN4CCC3)C1=O	8.91µM*	21.3%	?	-2.7	20.7%	-10.0
CC(=O)c1ccc(NC(=O)COc2ccc3c(c2)OCO3)cc1	-13.9%	24.6%	·	19.3*	?	3.9
Cc1csc(NC(=O)Nc2ccc(Cl)cc2)n1	12.0%[11.4 µM]	·	0.3%	47.7*	·	61.7*
